The results in this text go back to the supplement of paper PMC9950053.

Structures can show the parent of a compound that is named as a salt.

In this experiment the test system is Danio rerio larvae (5 dpf). Put plainly: combined optomotor response (time in upper well half, down vs up moving lines, periods 7-14) minus DMSO control (percentage points); higher = stronger optomotor response than DMSO larvae. Particulars: 10 µM; exposure time: 3 h pre-incubation + 3 h imaging. The protocol: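 Wild-type 5 dpf zebrafish larvae (n=48 per drug, 96-well plates, 28.5 °C) were exposed to Tocris FDA-approved library compounds at 10 µM (0.1% DMSO) for 3 h before and 3 h during imaging. Images were taken every 6 s during visual and acoustic stimuli, and larvae were tracked with Z-LaP Tracker. Each measure is the treated-group mean minus the DMSO control mean (n=844), in percentage points. This mapping covers compounds with 5-character plate codes.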
As to `CC(C)(C(=O)O)c1ccc(C(O)CCCN2CCC(C(O)(c3ccccc3)c3ccccc3)CC2)cc1` (stereo unspecified) [Fexofenadine hydrochloride], the combined optomotor response is 3.85.

On to `OC(c1cc(C(F)(F)F)nc2c(C(F)(F)F)cccc12)C1CCCCN1` (stereo unspecified) [Mefloquine hydrochloride], for which the combined optomotor response is -2.6.

For `COc1cc(N)c(Cl)cc1C(=O)NC1CCN(CCCOc2ccc(F)cc2)CC1OC` (stereo unspecified) [Cisapride], the combined optomotor response worked out at 4.72.

On to `CNS(=O)(=O)Cc1ccc2[nH]cc(CCN(C)C)c2c1` [Sumatriptan succinate], for which the combined optomotor response was -0.931.

With `CNC(=O)c1cc(Oc2ccc(NC(=O)Nc3ccc(Cl)c(C(F)(F)F)c3)cc2)ccn1` [Sorafenib], the combined optomotor response is -1.64.

Take `CCCc1nn(C)c2c(=O)[nH]c(-c3cc(S(=O)(=O)N4CCN(C)CC4)ccc3OCC)nc12` [Sildenafil citrate]: the combined optomotor response is -0.855.

In the case of `OCCN1C[C@H](O)[C@@H](O)[C@H](O)[C@H]1CO` [Miglitol], the combined optomotor response is 5.48.

Regarding `Cc1cc2c(s1)Nc1ccccc1N=C2N1CCN(C)CC1` [Olanzapine], the combined optomotor response was 8.87.

As to `CCc1nc(N)nc(N)c1-c1ccc(Cl)cc1` [Pyrimethamine], the combined optomotor response is 7.22.

Take `CC(C)COCC(CN(Cc1ccccc1)c1ccccc1)N1CCCC1` (stereo unspecified) [Bepridil hydrochloride]: the combined optomotor response was found to be 8.48.

Take `Clc1ccc2nsnc2c1NC1=NCCN1` [Tizanidine hydrochloride]: the combined optomotor response is 1.65.

As to `CC(=O)Nc1ccc(O)cc1` [Acetaminophen], the combined optomotor response stood at 0.558.

For `CC(=O)Oc1cc2c(s1)CCN(C(C(=O)C1CC1)c1ccccc1F)C2` (stereo unspecified) [Prasugrel], the combined optomotor response amounted to 6.75.

Take `CN(C)CCc1c[nH]c2ccc(C[C@H]3COC(=O)N3)cc12` [Zolmitriptan]: the combined optomotor response was found to be 5.82.

For `CNCc1ccc(-c2[nH]c3cc(F)cc4c3c2CCNC4=O)cc1` [Rucaparib camsylate], the combined optomotor response came to 4.21.

On to `O=c1n(CCCN2CCN(c3cccc(Cl)c3)CC2)nc2ccccn12` [Trazodone hydrochloride], for which the combined optomotor response came out at 2.35.

Consider `CC[C@H]1OC(=O)[C@H](C)[C@@H](O[C@H]2C[C@@](C)(OC)[C@@H](O)[C@H](C)O2)[C@H](C)[C@@H](O[C@@H]2O[C@H](C)C[C@H](N(C)C)[C@H]2O)[C@](C)(O)C[C@@H](C)CN(C)[C@H](C)[C@@H](O)[C@]1(C)O` [Azithromycin], for which the combined optomotor response is -4.55.

On to `N#Cc1ccc2[nH]cc(CCCCN3CCN(c4ccc5oc(C(N)=O)cc5c4)CC3)c2c1` [Vilazodone hydrochloride], for which the combined optomotor response was -6.69.

Consider `CCCCCCCN(CC)CCCC(O)c1ccc(NS(C)(=O)=O)cc1` (stereo unspecified) [Ibutilide hemifumarate], for which the combined optomotor response was 5.81.

Consider `COc1ccccc1Oc1c(NS(=O)(=O)c2ccc(C(C)(C)C)cc2)nc(-c2ncccn2)nc1OCCO` [Bosentan], for which the combined optomotor response was 1.31.

For `OCc1cc(C(O)CNCCCCCCOCCCCc2ccccc2)ccc1O` (stereo unspecified) [Salmeterol xinafoate], the combined optomotor response is 0.619.

Consider `CCCC1O[C@@H]2C[C@H]3[C@@H]4CCC5=CC(=O)C=C[C@]5(C)[C@H]4[C@@H](O)C[C@]3(C)[C@]2(C(=O)CO)O1` (stereo partly specified) [Budesonide], for which the combined optomotor response amounted to 2.27.

As for `N#C[C@@H]1C[C@@H]2C[C@@H]2N1C(=O)[C@@H](N)C12CC3CC(CC(O)(C3)C1)C2` [Saxagliptin hydrochloride], the combined optomotor response is -2.67.

Regarding `O=C(O)C[C@H](O)C[C@H](O)/C=C/c1c(C2CC2)nc2ccccc2c1-c1ccc(F)cc1` [Pitavastatin calcium], the combined optomotor response came to 8.14.

Turning to `C[C@H]1O[C@H](O[C@H]2[C@H](O)[C@@H](O)[C@@H](O[C@H]3[C@H](O)[C@@H](O)C(O)O[C@@H]3CO)O[C@@H]2CO)[C@H](O)[C@@H](O)[C@@H]1N[C@H]1C=C(CO)[C@@H](O)[C@H](O)[C@H]1O` (stereo partly specified) [Acarbose], the combined optomotor response was 3.82.

As for `COCCc1ccc(OCC(O)CNC(C)C)cc1` (stereo unspecified) [Metoprolol tartrate], the combined optomotor response worked out at 1.91.

Turning to `CN[C@H]1CC[C@@H](c2ccc(Cl)c(Cl)c2)c2ccccc21` [Sertraline hydrochloride], the combined optomotor response was -6.63.

Regarding `COc1cc2nccc(Oc3ccc(NC(=O)C4(C(=O)Nc5ccc(F)cc5)CC4)cc3)c2cc1OC`, the combined optomotor response was determined as 0.162.

Turning to `NS(=O)(=O)c1cc2c(cc1Cl)NC(C1CC3C=CC1C3)NS2(=O)=O` (stereo unspecified) [Cyclothiazide], the combined optomotor response is 0.296.

For `O=C1CCc2ccc(OCCCCN3CCN(c4cccc(Cl)c4Cl)CC3)cc2N1` [Aripiprazole], the combined optomotor response was 1.74.

Consider `CN(C)C(=N)NC(=N)N` [Metformin hydrochloride], for which the combined optomotor response worked out at 8.63.

With `COc1ccccc1OCC(O)CN1CCN(CC(=O)Nc2c(C)cccc2C)CC1` (stereo unspecified) [Ranolazine dihydrochloride], the combined optomotor response came out at 10.9.

As for `NC(=O)OCC(COC(N)=O)c1ccccc1` [Felbamate], the combined optomotor response is -0.92.

`C#CCN[C@@H]1CCc2ccccc21` [Rasagiline mesylate]: the combined optomotor response came to 6.3.

Turning to `COc1cc([C@@H]2c3cc4c(cc3[C@@H](O[C@@H]3O[C@@H]5CO[C@@H](C)O[C@H]5[C@H](O)[C@H]3O)[C@H]3COC(=O)[C@H]23)OCO4)cc(OC)c1O` [Etoposide], the combined optomotor response came out at 4.51.

For `CC(C)OC(=O)C(C)(C)Oc1ccc(C(=O)c2ccc(Cl)cc2)cc1` [Fenofibrate], the combined optomotor response stood at 2.45.
